Results taken from PubChem BioAssay (NCATS).
Inconclusive results are not listed. Active and inactive are the calls of the source. The call rests on the fitted dose curve; in most records, active means well fitted inhibition curve with a large enough effect; inconclusive means small, poorly fitted or top-dose-only effect; inactive means flat fitted curve, though single readings scatter.

Columns and labels:
Assay in all cases: qHTS profiling for inhibitors of Plasmodium falciparum proliferation (AID 504749); further: nearly all actives have a fitted effect of over 60% in size
Details in all cases: P. falciparum in erythrocytes, SYBR Green DNA, 72 h; series mostly up to 28.7 µM
[1] = test system: ECU
How it was run: (§1)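 Fluorescence of SYBR Green-bound parasite DNA, read at 485/535 nm, served as the growth measure. Infected erythrocytes were cultured with compound 72 h; artemisinin (0.29 uM) and DMSO wells defined the normalization range.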

[2] = test system: FAB9
How it was run: as §1

[3] = test system: GB4
How it was run: as §1

[4] = test system: ICS
How it was run: as §1

[5] = test system: JCK
How it was run: as §1

[6] = test system: N140
How it was run: as §1

[7] = test system: P93_24
How it was run: as §1

[8] = test system: P94_40
How it was run: as §1

[9] = test system: PAD
How it was run: as §1

[10] = test system: PC26
How it was run: as §1

[11] = test system: PC49
How it was run: as §1

[12] = test system: SC27B
How it was run: as §1

[13] = test system: TAB109
How it was run: as §1

[14] = test system: TAB113
How it was run: as §1

[15] = test system: TAB165
How it was run: as §1

[16] = test system: HB3
How it was run: as §1

[17] = test system: W2
How it was run: as §1

[18] = test system: PC15
How it was run: as §1

Measured: Potency
Potency means the concentration at half of the fitted maximal effect.

Cc1c(C)c2c(c(C)c1OC(=O)CCC(=O)O)CC[C@@](C)(CCC[C@H](C)CCC[C@H](C)CCCC(C)C)O2
active: [4] 11.2 µM
not listed: [16] | [17] | [18]
inactive: all other assays above

N#Cc1ccc2c(c1)N(CCCN1CCC(O)CC1)c1ccccc1S2
inactive: [1] | [2] | [16] | [5] | [11]
active: [6] 12.6 µM | [17] 4.26 µM

[O]=[Bi][O]C(=O)[O][Bi]=[O]
not listed: [4]
inactive: all other assays above

CN1CCc2c(c3ccccc3n2Cc2ccccc2)C1
active: [17] 2.56 µM
not listed: [3] | [8] | [10] | [15]
inactive: all other assays above

C[C@@](Cc1ccc(O)c(O)c1)(NN)C(=O)O
not listed: [4] | [8]
inactive: all other assays above

Cc1cc(C(=O)NCCc2ccc(S(=O)(=O)NC(=O)NN3CCCCCC3)cc2)no1
not listed: [3] | [10]
inactive: all other assays above

O=C(O)CCC/C=C\C[C@@H]1[C@@H](/C=C/[C@@H](O)COc2cccc(C(F)(F)F)c2)[C@H](O)C[C@@H]1O
not listed: [4] | [6] | [8] | [10] | [17]
inactive: all other assays above

O=C1CCC(c2ccccc2)(C2CCN(Cc3ccccc3)CC2)C(=O)N1 (centres undefined)
active: [17] 6.75 µM
not listed: [3] | [13]
inactive: all other assays above

CCCCCc1ccc(C)cc1O
active: [4] 7.08 µM
not listed: [3] | [15] | [17]
inactive: all other assays above

CN1CCCC(CN2c3ccccc3Sc3ccccc32)C1 (centres undefined)
active: [4] 12.6 µM | [6] 8.91 µM | [13] 11.2 µM | [15] 12.6 µM | [17] 3.38 µM
inactive: [2] | [16] | [5] | [11]

CC[C@H]1OC(=O)[C@H](C)[C@@H](O[C@H]2C[C@@](C)(OC)[C@@H](O)[C@H](C)O2)[C@H](C)[C@@H](O[C@@H]2O[C@H](C)C[C@H](N(C)C)[C@H]2O)[C@](C)(O)C[C@@H](C)CN(C)[C@H](C)[C@@H](O)[C@]1(C)O
inactive: [2] | [5] | [10] | [11]
active: [3] 7.57 µM | [6] 8.91 µM | [8] 2.51 µM | [13] 1 µM | [14] 12.6 µM | [15] 7.94 µM | [17] 0.426 µM

CC/C=C\C/C=C\C/C=C\C/C=C\C/C=C\C/C=C\CCC(=O)O
active: [4] 12.6 µM
not listed: [1] | [17]
inactive: all other assays above

O=C1c2ccccc2C(=O)C1c1ccc(Cl)cc1
not listed: [1] | [4]
inactive: all other assays above

C=CC[N+]1([C@H]2C[C@H]3[C@@H]4CC[C@H]5C[C@H](O)[C@@H](N6CCOCC6)C[C@]5(C)[C@H]4CC[C@]3(C)[C@H]2OC(C)=O)CCCC1
inactive: [2] | [5] | [18] | [11]
active: [8] 8.91 µM | [13] 6.31 µM | [17] 5.36 µM

O=C(CCCN1CCC(C(=O)c2ccc(F)cc2)CC1)c1ccc(F)cc1
inactive: [1] | [2] | [5] | [6] | [7] | [8] | [9] | [12] | [14]
active: [17] 3.79 µM

Cn1c(=O)c2c(ncn2CCOC(=O)C(C)(C)Oc2ccc(Cl)cc2)n(C)c1=O
not listed: [1] | [6] | [7] | [8] | [9] | [13] | [15]
inactive: all other assays above

O=C(Nc1ccc(O)cc1)c1ccccc1O
not listed: [1] | [14] | [15]
inactive: all other assays above
